Here are results for 17 compounds from PubChem BioAssay AID504725 (Broad Institute, 2011).

SMILES strings stand for the structures. Measured potencies and affinities stand elsewhere. Activity calls are given as the source filed them. How the calls were made is not given here.

The assay addresses KSHV LANA C-terminal domain (residues 932-1162) binding to LBS DNA (UniProt O40947). The assay can be described thus: inhibitors of C-LANA binding to LBS DNA, dose response, biochemical, fluorescence polarization, cherry-picked samples (AID 504725). As to conditions: MBP-C-LANA / FAM-LBS DNA fluorescence polarization, percent change from plate compound-well median; series mostly up to 35 µM. A general note: Polarisation of emitted light reports the rotation of a fluorescent probe.
For the compound `C=CCN1C(=O)/C(=c2\sc3nc(=O)c(Cc4ccccc4Cl)nn3c2=O)c2ccccc21`, the outcome was inactive.
In the case of `O=C(CSc1nc2ccccc2[nH]1)Nc1cccc(S(=O)(=O)N2CCOCC2)c1`, the compound was classed as inactive.
With `O=C(N/N=C\c1ccc([N+](=O)[O-])o1)c1cncc(Br)c1`, the call was inactive.
The entry for `Cc1nnc2sc(-c3csc4c3CCCC4)nn12` is “inactive”; for `Cc1cc(/C=N/Nc2ccc([N+](=O)[O-])cn2)c(C)n1-c1cccc(C(=O)O)c1` it is “inactive”; for `CN(CC(=O)Nc1ccc(N2CCOCC2)cc1)C(=O)CSc1ccc(Br)cc1` it is “inactive”.
As for `COc1ccc(Cn2nnc3c(=O)[nH]c(C4CCCN(C(=O)c5ccccc5)C4)nc32)cc1` (configuration not stated), the entry is “inactive”; as for `O=C(NCCCN1CCCC1=O)c1ccc2c(c1)ncn2C1CCCCC1`, “inactive”; as for `CCCCn1c(N)c(N(CCOC)C(=O)c2cc(C)oc2C)c(=O)[nH]c1=O`, “inactive”.
Turning to `Cc1ccc(S(=O)(=O)Nc2ccc(Br)cc2C(NCC(=O)O)c2ccccc2)cc1` (configuration not stated), the result was inactive.
With `Cc1cccc(NC(=O)CN2C(=O)NC(C)(c3ccc4ccccc4c3)C2=O)n1` (configuration not stated), the result was inactive.
As for `Oc1ccc(-c2nc3ccccn3c2NCc2ccco2)cc1`, the entry is “inactive”; as for `Cc1cc(NC(=O)CSc2nnc(COc3cccc(C)c3C)n2C)no1`, “inactive”; as for `C/C(=N\Nc1nc2c(s1)CCCC2)c1ccc(Cl)cc1`, “inactive”.
As for `CCCC1(C2CCCC2)NC(=O)NC1=O` (configuration not stated), the entry is “inactive”; as for `Cc1ccc(S(=O)(=O)/N=C2/C=C(Sc3ncn[nH]3)C(=O)c3ccccc32)cc1`, “inactive”; as for `CC(C)c1ccc(NC(=O)Cn2c(=O)oc3cccnc32)cc1`, “inactive”.
